# Sampled rows, rich in hits. Any-hit rate of the full collection: about 2.5%.
# D2 antag = HTS Assay for Allosteric Antagonists of the Human D2 Dopamine Receptor: Primary Screen for Antagonists | AID 485344, 2010 | inhibition, % at 10 µM | D(2) dopamine receptor (Homo sapiens), P14416 | HEK293 TREx D2 cells, calcium flux, dopamine EC80 | 2% of 340,000 active; in the data active = inhibition above about 30%; inactive = below that, where a call was filed; note: 0% is about no effect
# Target sequence (P14416 whole entry, looked up): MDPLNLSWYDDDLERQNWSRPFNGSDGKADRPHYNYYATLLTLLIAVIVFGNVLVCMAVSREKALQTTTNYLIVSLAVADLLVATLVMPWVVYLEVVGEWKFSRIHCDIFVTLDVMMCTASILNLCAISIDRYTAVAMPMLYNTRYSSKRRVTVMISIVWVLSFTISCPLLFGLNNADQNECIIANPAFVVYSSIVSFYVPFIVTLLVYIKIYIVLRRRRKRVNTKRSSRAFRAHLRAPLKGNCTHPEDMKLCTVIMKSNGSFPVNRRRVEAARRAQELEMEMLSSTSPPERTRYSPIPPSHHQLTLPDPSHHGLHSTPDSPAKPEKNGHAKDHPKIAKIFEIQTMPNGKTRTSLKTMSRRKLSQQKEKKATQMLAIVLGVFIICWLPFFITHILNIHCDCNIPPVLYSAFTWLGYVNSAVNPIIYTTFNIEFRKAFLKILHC
#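 Compounds are added to dye-loaded, induced HEK293 T-REx cells coupled to calcium release via D2; after a 3 min kinetic read an EC80 dopamine stimulus is given and fluorescence is recorded for 3 more min.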
# Anesthetic bind = qHTS Assay for Identification of Novel General Anesthetics; apoferritin/1-aminoanthracene competitive binding, fluorescence; Ferritin light chain (Equus caballus), P02791; Potency, µM (doses to about 77.5 µM), for inactives: at the top dose activity change, negative = displacement, actives largely listed as inhibitors; 0.074% of 350,000 active; active = well fitted inhibition curve with a large enough effect; inconclusive = small, poorly fitted or top-dose-only effect; inactive = no such curve, though single readings can be large or run the other way; note: potency is the fitted concentration of half-maximal effect; % is set by controls: 0 for no effect and ±100 for the full control effect; nearly all actives have a fitted effect of over 20% in size
# Target sequence (P02791 2-175 limits assumed): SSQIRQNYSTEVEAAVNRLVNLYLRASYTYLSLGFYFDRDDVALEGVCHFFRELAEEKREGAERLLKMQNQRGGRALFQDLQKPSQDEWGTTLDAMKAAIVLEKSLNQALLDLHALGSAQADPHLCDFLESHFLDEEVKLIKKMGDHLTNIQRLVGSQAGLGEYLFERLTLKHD
#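 Horse-spleen apoferritin (10 uM) was mixed with 50% saturated 1-aminoanthracene in PBS, exposed to compounds for 10 min at room temperature, and read for fluorescence (ex 380 nm, em 535 nm). Competitive displacement was fitted with a four-parameter Hill equation.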
# D2 PAM-1 = Beta-Arrestin HTS for Positive Allosteric Modulators of the Human D2 Dopamine Receptor: Potentiators; DiscoveRx D2 beta-arrestin cells, luminescence, 90 min; 100% = 57 uM dopamine signal; potentiation, % (no concentration beside the values); 0.23% of 360,000 active; in the data active = potentiation above about 50%; inconclusive = mostly about 30% to 49%
#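 PathHunter D2 cells, attached overnight at 37 deg C, received compound in DMSO plus dopamine at EC20 (50 nM final) for 90 min at 37 deg C. Beta-arrestin recruitment was read as luminescence after 1 h with detection reagent at ambient temperature.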
# D2 ag-1 = HTS Assay for Allosteric Agonists of the Human D2 Dopamine Receptor: Primary Screen for Agonists; AID 485358, 2010; HEK293 T-REx D2 cells, calcium flux agonist mode; 0.53% of 340,000 active; D(2) dopamine receptor (Homo sapiens), P14416; activation, % at 2 µM;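 active = activation over 3 SD above normal in the single-dose calcium agonist read, cut at about 30% in these data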; note: 0% is about no effect
#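 Agonism scored from kinetic calcium signal (1 read/sec, 180 s) following compound pin transfer, after a 10 s baseline. Cells: HEK293 Trex line expressing inducible D2 receptor coupled to calcium, dye-loaded after overnight culture at 30 C.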
# D2 ag-2 = Beta-Arrestin HTS for Positive Allosteric Modulators of the Human D2 Dopamine Receptor: Agonists | 0.084% of 360,000 active | activation, % (test concentration not listed) | D(2) dopamine receptor (Homo sapiens), P14416 | DiscoveRx PathHunter D2 beta-arrestin, luminescence, 90 min; 100% = 57 uM dopamine signal; in the data active = activation above about 40%; inconclusive = between about 15% and that limit
#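 DiscoveRx PathHunter D2 beta-arrestin cells (2,100/well) attached overnight, then compound-stimulated 90 min at 37 C in HBSS/10 mM HEPES/0.1% Tween-20 buffer; beta-galactosidase complementation read by luminescence after 1 h at ambient temperature. Dopamine 57 uM final (EC100) as control.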
# D2 PAM-2 = HTS Assay for Positive Allosteric Modulators of the Human D2 Dopamine Receptor: Primary Screen for Potentiators. D(2) dopamine receptor (Homo sapiens), P14416. HEK293 T-REx D2, calcium flux, EC20 dopamine potentiation. potentiation, % at 10 µM. 0.34% of 340,000 active. AID 485347, 2010;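 active = potentiation over 3 SD above the plate norm, cut at about 30% in these data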; note: 0% is about no effect
#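 Using a no-wash calcium dye in inducible, force-coupled HEK293 Trex cells expressing D2, we tracked fluorescence each second for 180 s after compound, then for 180 s after EC20 dopamine to detect augmented signalling.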
# Active calls of the source: *; ? = inconclusive; . = no result shown.
SMILES,D2 antag,Anesthetic bind,D2 PAM-1,D2 ag-1,D2 ag-2,D2 PAM-2
COc1ccccc1-c1cc(C(=O)NCc2cccs2)no1,76*,-22%,-31,1,-2,-24
O=C(OCc1ccc(F)cc1)c1cc(=O)c2ccccc2o1,7,5%,-5,-2,2,11
Cc1nnc2ccc(-c3ccc(NS(C)(=O)=O)cc3)nn12,33*,-4%,1,1,3,15
CCN1CCN(c2cc(C)c3cc(NC(=S)NCCCN4CCc5ccccc5C4)ccc3n2)CC1,53*,-4%,-14,1,-3,-32
CCSc1ccc2nnc(-c3ccc(F)cc3)n2n1,-16,6%,-1,0,0,3
O=S1(=O)CCC(NS(=O)(=O)c2cccc3cccnc23)C1 (configuration not stated),-8,3%,12,-1,-1,34*
Cc1cc2ncn(/N=C/c3ccc4c(c3)OCO4)c2cc1C,89*,-7%,-3,2,-3,-1
CCN(C(=O)c1ccc2c(c1)OCO2)C1CCS(=O)(=O)C1 (configuration not stated),39*,.,-15,1,-2,-18
Cc1ccc(C(=O)N2CCn3c(C)ccc3C2C)cc1 (configuration not stated),-5,-18%,-6,0,-5,1
Cc1c(N=Cc2ccc[nH]2)c(=O)n(-c2ccccc2)n1C,15,-10%,2,-2,-1,1
COc1cc(C(=O)O/N=C(\N)c2cccc([N+](=O)[O-])c2)cc(OC)c1OC,2,-12%,55*,0,?,15
Oc1ccc(/C=N/n2cnn(Cc3ccccc3Cl)c2=S)c(O)c1,8,-19%,0,2,-1,15
O=C(CCc1ccc(S(=O)(=O)N2CCOCC2)cc1)N/N=C/c1ccc(O)c(O)c1O,-3,-20%,82*,1,?,10
COc1cc(/C=N/NC(=O)CCN2CCCCC2)ccc1O,-4,1%,-10,1,3,-5
O=C(O)c1cc(S(=O)(=O)N2CCCCC2)ccc1N1CCOCC1,.,.,-14,.,1,.
N#CC1=C(N)C(C#N)(C#N)[C@H](c2ccoc2)[C@H]2CN(Cc3ccccc3)CC=C12,1,7%,-17,31*,1,3
CCCCN(C)CCCNC(=O)c1cn(C)c2ccc(S(=O)(=O)N(C)C3CCCCC3)cc2c1=O,34*,-10%,-16,1,0,7
Cc1cc2ccccc2c(=O)n1CC(=O)N1CCN(c2cccc(Cl)c2)CC1,20,0%,-5,1,-5,-18
O=C(/C=C/c1ccco1)NCC1OCCc2ccccc21 (configuration not stated),31*,7%,-6,1,-3,-7
NC(=O)c1nsc(C(=O)N(c2ccccc2)C(C(=O)NCc2ccc(F)cc2)c2ccco2)c1N (configuration not stated),.,5%,2,.,4,.
COc1ccc(S(=O)(=O)N2CCC(C(=O)N3CCN(c4ccccc4OC)CC3)CC2)cc1,5,-12%,-8,-2,1,5
CCN(c1ccc(OC)cc1)S(=O)(=O)c1csc(C(N)=O)c1,-9,-8%,-6,-1,0,1
COc1ccccc1[C@@H]1C(c2ccccc2)=NN(c2ccccc2)[C@H]1C(=O)N1CCOC1=O,.,317%,.,.,0,.
OCCC1CN(Cc2cc(F)ccc2F)CCN1CCCc1ccccc1 (configuration not stated),83*,-16%,-6,-1,-7,-35
CCN(C(=O)COc1ccccc1)c1nnc(-c2cccnc2)s1,41*,-4%,-27,-1,1,-7
SMILES,D2 antag,Anesthetic bind,D2 PAM-1,D2 ag-1,D2 ag-2,D2 PAM-2
COc1ccc(S(=O)(=O)N(C)C)cc1NC(=O)COC(=O)c1nc2nccc(C)n2n1,40*,-2%,-11,-1,-2,7
O=C1CC(NNc2ccccc2)C(=O)N1c1ccccc1 (configuration not stated),-9,-24%,-7,0,-4,3
COC(=O)NC(=S)Nc1ccc(Oc2ccc(Cl)cc2Cl)c(Cl)c1,.,-13%,-7,.,-1,36*
COc1ccc(NC(=O)C2CC(=O)N(Cc3ccc(C)cc3)C2)cc1S(=O)(=O)N1CCCCC1 (configuration not stated),43*,-6%,-34,0,-3,-11
O=C(CCCN1CCC(C(=O)c2ccc(F)cc2)CC1)c1ccc(F)cc1,71*,-3%,-5,-3,-3,-19
CCCOc1ccccc1N/C(N)=N/c1nc(C)cc(C)n1,31*,-13%,-10,1,0,-8
Cc1ccc(NS(=O)(=O)c2ccc3[nH]c4c(c3c2)CCCCCC4)cc1,.,?,.,1,.,6
O=C(O)c1ccc(COc2ccc3c4c(c(=O)oc3c2)CCC4)o1,-20,-2%,-32,0,-2,0
O=C(NCc1cccc(F)c1)C1CCC(=O)N(C2CCCC2)C1 (configuration not stated),11,-7%,-3,0,0,-9
CCC(=O)N(Cc1ccco1)Cc1cc2cccc(C)c2n2nnnc12,34*,-2%,-8,1,7,-3
CC(C)(C)CC(=O)Nc1cc2c3c(c1)CCC(=O)N3CCC2,35*,?,-10,0,-1,3
CCCCN(CCCC)S(=O)(=O)c1ccc(C(=O)Nc2sc3c(c2C(N)=O)CCN(CC)C3)cc1,.,207%,.,2,.,12
c1ccc2c(C[C@@H]3CNCCN3CCCCC3CCCCC3)cccc2c1,.,.,-18,.,1,.
CC(=O)N(/N=C/c1ccc(C)cc1)c1nc(CCl)cs1,6,-2%,-4,-2,-2,17
Cc1cccc(/C=C2/Sc3ccc(C(=O)N4CCOCC4)cc3NC2=O)c1,-29,2%,-3,0,-4,2
